# Shiga inhibitor – blocks Shiga toxin action in Vero cells; Vero cells, Shiga toxin protein synthesis inhibition reporter; inhibition, % at 38.7 µM; hit rate 9.2% among 290,000; AID 2315; in the data active = inhibition mostly above about 28%, no sharp cut-off; inactive = mostly below about 43%; also: 0% is about no effect
# Pf growth 96h – P. falciparum growth inhibition at 96 hours; hit rate 6.9% among 320,000; P. falciparum luciferase reporter growth, 96 h; Potency, µM (series often up to 28.7 µM), for the others: at the top dose activity change, negative = inhibition, usual class: inhibitors; AID 504834; also: potency is read from the fitted curve at half-maximal effect; % is scaled to controls: 0 for no effect and ±100 for the full control effect
#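 Plates of compound plus infected erythrocytes (2% hematocrit, 0.05% parasitemia final) incubate 96 hours, 37 C, 5% CO2. Detection reagent added; reduced luminescence from the parasites' luciferase reporter flags inhibition.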
# HCMV antiviral – inhibitors of human cytomegalovirus. activity change, negative = inhibition, % at 57.5 µM. HFF cells, HCMV-luciferase reporter, 72 h; active compounds read low. hit rate 4.5% among 410,000; in the data active = activity change below about -60%; inconclusive = no clear call, values can overlap the other calls; inactive = above about -39%; also: % is scaled to controls: 0 for no effect and ±100 for the full control effect
#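 HFF cells seeded 16 h at 37C, treated with compounds, infected with luciferase-reporter HCMV at MOI 1 PFU/cell; luciferase read at 72 h post infection, normalized to buffer-only and Salinomycin controls.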
# CHX counter – counter-screen for Shiga toxin inhibitors: cycloheximide protein synthesis inhibition | cell reporter, cycloheximide protein synthesis inhibition counterscreen | max response, % | hit rate 12% among 300,000; in the data active = max response mostly above about 13%, no sharp cut-off; inactive = mostly below about 14%; also: read at 38.3 µM for the half of the compounds with a filed dose; 0% is about no effect
# Pf growth 48h – P. falciparum growth inhibition at 48 hours (one generation); Potency, µM (top dose mostly 28.7 µM), for the others: at the top dose activity change, negative = inhibition, actives largely listed as inhibitors; P. falciparum luciferase growth in erythrocytes, 48 h; hit rate 5.9% among 310,000; also: potency is read from the fitted curve at half-maximal effect; % is scaled to controls: 0 for no effect and ±100 for the full control effect
#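 First compound was added to culture medium, then infected red cells at 0.1% parasitemia and 2% hematocrit (final). After incubation at 37 C under 5% CO2, luciferase detection reagent was dispensed and light output recorded.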
# * hit, by the source's call; ? = inconclusive; . = not tested or not shown; [ ] = another dose, or the depositor's remark. Hits are enriched below; roughly 20% of the tested compounds scored in any of these assays. Unless noted, calls follow the shape of the dose curve; as a rule, active = well fitted inhibition curve with a large enough effect; inconclusive = small, poorly fitted or top-dose-only effect, or another doubt; inactive = no such curve, though single readings can be large or run the other way.
SMILES,Shiga inhibitor,Pf growth 96h,HCMV antiviral,CHX counter,Pf growth 48h
CC(CC(=O)N1CCc2ccccc21)c1ccccc1 (configuration not stated),36.4,29.6%,-14.0,17.8*,.
CCn1c(SC(C)C(=O)NCC2CCCO2)nc2scc(-c3ccccc3)c2c1=O (configuration not stated),.,2.94µM*,?,.,7.38µM*
Cc1ccc(O)c(C(=O)CC(=O)c2ccc(C(C)(C)C)cc2)c1,.,?,-33.9,23.2*,?
O=C(CSc1ccc(Cl)cc1)NCC1CCCO1 (configuration not stated),-2.6,31.0%,31.2,16.8*,.
CCOc1ccc(NC(=O)CSc2nnnn2C2CC2)cc1S(=O)(=O)N1CCCC1,.,14.7µM*,-3.4,.,?
CC(C)OC(=O)CC(=O)CSc1nc2c(c(-c3cccs3)c1C#N)CCC2,8.4,-3.3%,-18.8,-0.6,9.7%
Nc1nc2cc(Cl)c(Br)cc2o1,.,.,0.2,.,.
CCN(CC)C(=O)C1CCCN(C(=O)c2cc(COc3ccc4ncccc4c3)on2)C1 (configuration not stated),-5.4,-7.8%,?,-0.9,-21.8%
COc1ccc(CNC(=O)c2sccc2C)cc1,21.7,9.9%,0.7,14.7*,9.0%
CCCC[n+]1c(-c2ccc(Cl)cc2Cl)csc1Nc1ccccc1,24.2,1.65µM*,56.5,17.9,3.7µM*
COc1ccccc1NC(=O)CS(=O)(=O)c1cn(CC(=O)N2CCOCC2)c2ccccc12,-3.0,23.6%,12.4,-4.7,5.3%
CN(Cc1ccccc1C#N)S(=O)(=O)c1cccs1,34.4,7.9%,23.0,7.3,1.8%
N/C(=N\OC(=O)CCC1CCCC1)c1cccc([N+](=O)[O-])c1,28.3,-10.0%,-7.4,18.3*,35.9%
C=CCc1cccc2cc(C(=O)NC3CCCCC3)c(=O)oc12,87.9*,127.5%,.,28.0,-1.4%
CC(C)c1nnc(NC(=O)CS(=O)(=O)Cc2ccccc2)s1,-9.1,24.5%,-8.6,-2.9,11.2%
Cc1ccc2c(C)nc(/N=C(\N)NC(=O)N3c4ccccc4Sc4ccccc43)nc2c1,-7.1,-102.9%,?,-0.4,13.1µM*
CCn1cc(C(=O)O)c(=O)c2cc(S(=O)(=O)N(C)C)ccc21,-2.7,105.0%,37.7,0.9,37.6%
COC(=O)NNC(=O)c1ccc(C(C)(C)C)cc1,22.5*,51.6%,-12.5,29.7*,49.4%
O=C1C(=O)N(CNc2cccnc2)c2ccccc21,11.8,-22.6%,-24.2,4.7,2.3%
CCc1ccc(C(=O)c2cn(CC(=O)NC3CCCCC3)c3nc(C)ccc3c2=O)cc1,.,.,-5.9,.,.
COc1cc(C(=O)NC(=S)N(C)Cc2ccccc2)cc(OC)c1OC,-3.6,?,-27.7,0.4,-15.3%
Cc1ccc(-c2cc(C(=O)O)n(Cc3ccccc3)n2)cc1,.,.,53.6,.,.
COCC(=O)NNC(=O)c1ccc(OC)cc1,-6.8,188.3%,27.9,-5.5,-18.3%
O=C(Nc1ccccc1)Nc1cccc(-c2nnco2)c1,47.9*,-23.5%,.,20.3*,-4.7%
CC1Cc2ccccc2N1C(=O)CCS(=O)(=O)c1cccs1 (configuration not stated),60.3*,?,63.7,32.9*,0.0%
CCCC1O[C@@H]2C[C@H]3[C@@H]4CCC5=CC(=O)C=C[C@]5(C)[C@H]4[C@@H](O)C[C@]3(C)[C@]2(C(=O)CO)O1 (some centres not stated),-10.1,2.33µM*,37.7,-1.7,4.15µM*
CCCCN1C(=O)C(CC(=O)NC2CCCCC2)CC(C(=O)N2CCCCCC2)=C1C (configuration not stated),.,.,-2.5,.,.
CCOc1ccc(N(CC)S(=O)(=O)N2CCCC(C(=O)Nc3cc(Cl)ccc3OC)C2)cc1 (configuration not stated),.,.,-8.7,.,.
CN(CC(=O)Nc1ccc(N2CCOCC2)cc1)C(=O)CCc1cc(C(C)(C)C)c(O)c(C(C)(C)C)c1,.,9.28µM*,-31.0,.,3.29µM*

# Assay outcomes from PubChem.
